Source: PubChem
IL-1B inflam inh: blocks inflammasome-driven IL-1 beta release; 360,000 tested, 4.7% active; THP-1 LPS/ATP IL-1B secretion, AlphaLISA, 16 h; stronger effect = lower value; activity change, % at 57.5 µM; AID 743279; in the data active means activity change below about -50%; inconclusive means mostly about -30% to -49%
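THP-1 cells pretreated 1 hr with compounds (up to 57.5 uM final), then stimulated with LPS (250 ng/mL final) plus ATP (1.25 mM final); secreted IL-1B measured by AlphaLISA after 16 hr, decreased signal indicating inhibition.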
TDP1 cell CPT: growth inhibition of DT40 Tdp1-/-;hTDP1 cells with camptothecin (screen for TDP1 inhibitors) | chicken DT40 Tdp1-/-;hTDP1 cells + 20 nM CPT, ATP luminescence, 48 h | Potency, µM (top dose mostly 46.2 µM), for the others: top-dose activity change, negative = growth inhibition, actives largely listed as inhibitors | 420,000 tested, 12% active; further: potency means the concentration at half of the fitted maximal effect; nearly all actives have a fitted effect of over 55% in size
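Cell growth measured by CellTiter-Glo luminescence after a minimum 48 h, 37 C compound exposure with 20 nM CPT in Tdp1-knockout DT40 cells stably expressing hTDP1, seeded 400/well; qHTS titration format.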
RORgamma inh: inhibitors of mouse ROR gamma transcriptional activity; Drosophila S2 Gal4-RORgamma UAS-luciferase reporter, 20 h; P51450; Potency, µM (series often up to 53.6 µM), for inactives: top-dose activity change, negative = inhibition, most hits filed as inhibitors; 310,000 tested, 5.4% active; further: potency means the concentration at half of the fitted maximal effect; nearly all actives have a fitted effect of over 60% in size
Target sequence (P51450 whole entry, looked up, the tested form may be a part): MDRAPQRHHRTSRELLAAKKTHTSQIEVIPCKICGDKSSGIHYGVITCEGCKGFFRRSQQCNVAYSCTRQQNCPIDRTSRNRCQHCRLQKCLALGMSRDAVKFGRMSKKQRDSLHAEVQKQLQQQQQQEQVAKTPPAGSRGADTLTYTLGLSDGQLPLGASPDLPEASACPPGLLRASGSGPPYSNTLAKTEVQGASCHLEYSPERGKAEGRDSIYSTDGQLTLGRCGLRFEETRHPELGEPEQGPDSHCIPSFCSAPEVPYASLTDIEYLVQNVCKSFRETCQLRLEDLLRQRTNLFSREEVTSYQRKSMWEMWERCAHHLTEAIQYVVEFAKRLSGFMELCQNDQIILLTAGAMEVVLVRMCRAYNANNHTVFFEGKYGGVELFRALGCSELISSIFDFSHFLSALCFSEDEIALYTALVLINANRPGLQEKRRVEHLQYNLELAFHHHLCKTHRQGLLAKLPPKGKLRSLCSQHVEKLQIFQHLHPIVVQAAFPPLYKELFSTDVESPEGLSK
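Stably transfected Drosophila Schneider cells are the test system, with ROR gamma fused to Gal4 and luciferase under UAS control; luminescence is read after 20 hr of 700 uM copper sulfate induction at ambient temperature.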
LDHA block: blocks human lactate dehydrogenase A | P00338 | purified LDHA, NADH/diaphorase-resazurin fluorescence; stronger effect = lower value | activity change, % (values are at about 110 or 230 µM) | 480,000 tested, 0.15% active | AID 1347041; in the data active means activity change below about -30%; inconclusive means mostly about -25% to -30%;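 further: plate controls were DMSO wells for no effect and wells without enzyme for full effect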
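LDH5 2 nM; NADH 0.06 mM, pyruvate 0.2 mM; 200 mM Tris pH 7.4, EDTA, Tween-20; 5 min RT. Detection: diaphorase 0.133 mg/mL + resazurin 37 µM, fluorescence ex540/em590 at 0 and 20 min; normalized to enzyme-free and DMSO wells.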
Gal4-VP16 FLuc: inhibits Gal4-VP16 luciferase reporter, ROR gamma counter-screen; 310,000 tested, 3.5% active; Drosophila S2 Gal4-VP16 UAS-luciferase, luminescence, 20 h; Potency, µM (series often up to 53.6 µM), inactives show at the highest dose activity, negative = inhibition, usual class: inhibitors;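 further: Gal4-VP16 expression switched on by copper sulfate through the metallothionein promoter; potency means the concentration at half of the fitted maximal effect; nearly all actives have a fitted effect of over 50% in size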
TDP1 cell noCPT: qHTS for Inhibitors of human tyrosyl-DNA phosphodiesterase 1 (TDP1): qHTS in cells in absence of CPT; DT40 Tdp1-/- hTDP1 cells, no CPT, ATP luminescence, 48 h; Potency, µM (top dose mostly 46.2 µM), for the others: at the highest dose activity change, negative = growth inhibition, actives largely listed as inhibitors; 420,000 tested, 15% active; AID 686978, 2013; further: potency means the concentration at half of the fitted maximal effect; nearly all actives have a fitted effect of over 55% in size
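Chicken DT40 Tdp1-/- cells complemented with human TDP1, screened without camptothecin (DMSO vehicle only), 400 cells/well. Compounds pin-transferred, cells incubated at 37 °C for at least 48 hr. Growth read as ATP-dependent luminescence (CellTiter-Glo, 30 min at RT).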
* marks the source's active call; other numbers are inactive results; ? = inconclusive; · = no result shown; [ ] = dose if it differs, or a comment. Hits are enriched below; roughly 18% of the tested compounds scored in any of these assays. Unless noted, the call rests on the fitted dose curve; in most records, active means well fitted curve in the direction sought with a large enough effect; inconclusive means small, poorly fitted or top-dose-only effect, or another doubt; inactive means no such curve, though single readings can be large; an effect the other way counts as inactive or inconclusive. Unless noted, on the % scale 0 is the no-effect control and ±100 the full control effect.

SMILES | IL-1B inflam inh | TDP1 cell CPT | RORgamma inh | LDHA block | Gal4-VP16 FLuc | TDP1 cell noCPT
CN(c1ccccc1)S(=O)(=O)c1cccc(NC(=O)CSc2ncn[nH]2)c1 | 23 | 8.2µM* | ? | 0 | ? | 5.8µM*
CN(C)C1=NC[C@H](Cc2ccccc2)N1CC1CCCCC1 | -11 | 13µM* | · | -2 | · | 12µM*
O=CN1CCCNCC1 | · | · | · | 2 | · | ·
Cc1ccc(NS(=O)(=O)c2cccc(C(=O)N/N=C/c3c(C)nn(-c4ccccc4)c3N3CCCC3)c2)c(C)c1 | -18 | ? | 20% | -3 | -5% | ?
CN(C)CCNCC1CCCCC1 | · | · | · | -6 | · | ·
CC1=CC(C)(C)SC(N)=N1 | · | · | · | -2 | · | ·
COc1ccc(C(=O)NCCC2=CCCCC2)cc1 | 0 | ? | 13µM* | -3 | ? | ?
COc1ccccc1NS(=O)(=O)c1cccc(N=C2N=C(N)c3ccccc32)c1 | -66* | -23% | 16% | -1 | ? | 23µM*
C=CCNc1nc2ccccc2c(=O)[nH]1 | 31 | ? | 18% | -7 | 25% | 21µM*
Cc1cccc(NC(=O)c2cc(C)nc3ccccc23)n1 | · | · | · | -14 | · | ·
CC(C)c1ccc(N2C=Nc3ccc(C(C)C)cc3C2)cc1 | -97* | ? | 7.9µM* | -1 | ? | ?
O=C(c1ccccc1)c1c[nH]cc1-c1ccccc1 | 1 | 0% | -19% | -9 | 1% | -12%
CC(C)Cn1c(CNC(=O)c2ccccc2)nc2ccccc21 | ? | -29% | 16µM* | 4 | ? | ?
CC(C)N(CCNC(=O)CCc1ncc(-c2ccc(Cl)cc2)o1)C(C)C | · | · | · | -10 | · | ·
CCOC(=O)C1(CC2CC2)CCN(Cc2ccc(O)c(Cl)c2)CC1 | · | · | 28% | · | -1% | ·
C[C@H]1CN([C@@H](C)CO)C(=O)CCCn2cc(nn2)CO[C@@H]1CN(C)S(=O)(=O)c1ccc2c(c1)OCCCO2 | 26 | 3% | · | -8 | · | -25%
CCOC(=O)C1CCN(C(=O)CCC(=O)N2CCN(c3cccc(Cl)c3)CC2)CC1 | · | · | · | -5 | · | ·
C=CCc1cc(/C=C2/NC(=O)NC2=O)cc(OCC)c1OCc1ccc(C(=O)O)cc1 | · | · | · | -10 | · | ·
CCn1cc(/C=C(\NC(=O)c2ccccc2)C(=O)NCCCn2ccnc2)c2ccccc21 | -23 | -18% | · | -4 | · | -18%
COc1ccc(C(=O)NC(=S)N2CCCC2)cc1 | -14 | -9% | -21% | -10 | -12% | 1%
Cc1cc(NC(=O)c2coc(=O)c(Br)c2)ccc1C(C)C | · | 0.52µM* | -5% | -2 | -1% | 1.8µM*
CCOC(=O)c1sc(NC(=O)Cc2ccccc2OC)nc1C | -9 | -7% | 34% | -5 | 0% | -25%
COc1ccc(-c2cccc([C@H]3[C@@H]4C=CCC[C@@]4(C)C(=O)N3Cc3ccccc3)c2)cc1 | -16 | 23µM* | 14% | -1 | 4% | 16µM*
CC(=O)Nc1sc(N/N=C/c2ccccc2)nc1-c1ccc(C)cc1 | -90* | ? | -17% | 2 | 3% | ?
COc1cccc(NC(=O)CSc2nc3c([nH]c4ccccc43)c(=O)n2C)c1 | 0 | ? | -20% | -10 | -10% | ?
SMILES | IL-1B inflam inh | TDP1 cell CPT | RORgamma inh | LDHA block | Gal4-VP16 FLuc | TDP1 cell noCPT
COCc1nnc(NC(=O)c2ccc3c(ccn3Cc3ccccc3)c2)s1 | · | · | · | -2 | · | ·
Cc1ccc(CSc2nc3c(cnn3CCO)c(=O)[nH]2)cc1 | · | · | · | -3 | · | ·
O=C(Cc1ccccc1)NNC(=O)Nc1ccc(Cl)c(Cl)c1 | 0 | 16µM* | 43% | -4 | 19% | 21µM*
CCc1ccc(CNC(=O)CCCn2ccc3cc(S(=O)(=O)N4CCCC4)ccc32)cc1 | · | 4.6µM* | · | -3 | · | 4.1µM*
COc1cc(C(=O)NCC(=O)N/N=C/c2c(C)[nH]c3ccccc23)cc(OC)c1OC | -4 | ? | 18% | -4 | -3% | 26µM*
CCOc1ccccc1NC(=O)CN1C(=O)COc2ccc(S(=O)(=O)Nc3ccccc3)cc21 | · | 16µM* | · | 6 | · | 18µM*
Cc1ccc(NC(=O)CCNC(=O)c2ccc(Br)cc2)cc1S(=O)(=O)N1CCCCCC1 | 6 | ? | · | 4 | · | 16µM*
O=C(NC1CCN(Cc2ccccc2)CC1)c1cccc(Br)c1 | -25 | 16µM* | 1% | 0 | 2% | ?
Cc1cc2nc(-c3ccc(SCC(=O)Nc4ccc(S(=O)(=O)N5CCCC5)cc4)nc3)[nH]c2cc1C | 50 | -5% | ? | -6 | ? | 13µM*
CCOc1ccc(N(C(C)C(=O)NCCSc2ccc(C)cc2)S(C)(=O)=O)cc1 (stereo not drawn) | · | -28% | · | -2 | · | ?
CCC1CN(C(=O)N2CCC(C(=O)NCCc3ccccc3)CC2)c2ccccc2O1 (stereo not drawn) | 10 | ? | 1% | -3 | 0% | 8.2µM*
COc1cccc(CNC(=O)CNS(=O)(=O)c2ccc3nc(C)sc3c2)c1 | · | ? | · | -12 | · | 15µM*
O=C(CCC(=O)c1cccs1)Nc1cccc(N2CCCC2=O)c1 | · | · | · | -1 | · | ·
Cn1ccnc1-c1nc2ccccc2[nH]c1=O | 27 | 2% | 3.5µM* | 6 | 3.5µM* | -10%
CC1(C)N=C(SCC(=O)Nc2ccc(Br)cc2)C(c2ccc(Br)cc2)=N1 | · | · | · | 7 | · | ·
Clc1cccc(-c2sc(Nc3ccccc3)n[n+]2-c2ccccc2)c1Cl | 0 | ? | 14µM* | -4 | ? | 18µM*
C=CCNC(=O)/C(C#N)=C/c1ccc(OS(=O)(=O)c2ccc(C)cc2)c(OC)c1 | -79* | ? | 11µM* | -8 | ? | ?
C=CCn1c(NC(=O)c2ccc(C)cc2)nc2ccccc21 | 21 | ? | 0.4µM* | -2 | 0.79µM* | ?
O=C(CCn1ccc2ccccc21)N1CCN(S(=O)(=O)c2ccccc2F)CC1 | · | · | · | 7 | · | ·
COc1cc(CNC2CCCC2)cc(Cl)c1OCc1ccc(F)cc1 | ? | ? | ? | -5 | 2% | 15µM*
